Source: PubChem BioAssay
Active and inactive are the calls of the source.

Experiments:
[1] = system: Human papillomavirus type 1a protein E7 (residues 44-93); test: HPV1a E7 fragment binders on microarrays, primary screen, biochemical, small-molecule microarray, residues 44-93, 635 nm fluorescence (AID 1108); details: small-molecule microarray binding, fluorescence 635 nm; higher = more signal;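 further: E7 fragment applied at 1 µg/mL in TBST for 1 h at 4 C; score combines spot fluorescence with its signal to noise ratio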
[2] = modulators of HCV replicon luciferase signal, primary screen, HCV replication inhibitor project, Huh7 cells, luciferase reporter (AID 1109); details: 48 h, higher = more signal;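 further: huh7 hepatoma cells harbouring a luciferase neomycin HCV replicon reporter; luciferase luminescence as measure of HCV replicon replication; test concentration not given here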
[3] = target: Left-right determination factor 2 (Homo sapiens) (UniProt O00292); test: LEFTY2 binders on small-molecule microarrays, primary screen, biochemical, small-molecule microarray, 635 nm fluorescence scan (AID 1110); details: LEFTY2 binding, higher = more signal
Left-right determination factor 2 (Homo sapiens), sequence (O00292 whole entry, looked up): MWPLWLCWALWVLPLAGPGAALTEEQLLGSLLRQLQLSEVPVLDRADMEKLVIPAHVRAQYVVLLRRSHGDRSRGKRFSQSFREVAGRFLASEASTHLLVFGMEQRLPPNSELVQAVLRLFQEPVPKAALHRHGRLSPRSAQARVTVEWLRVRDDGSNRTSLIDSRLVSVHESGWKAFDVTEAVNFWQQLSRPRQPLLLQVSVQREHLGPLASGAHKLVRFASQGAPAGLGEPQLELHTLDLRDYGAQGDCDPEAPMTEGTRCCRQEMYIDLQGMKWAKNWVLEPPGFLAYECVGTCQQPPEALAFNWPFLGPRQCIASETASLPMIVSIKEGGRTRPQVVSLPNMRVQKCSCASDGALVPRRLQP

[4] = target: Calmodulin-1 (Homo sapiens) (UniProt P0DP23); test: CALM1 binders on microarrays, EGTA buffer, profiling panel, biochemical, small-molecule microarray, Cy5-labelled CALM1 (AID 1111); details: Cy5-CALM1 binding fluorescence, higher = more signal;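 further: labelled calmodulin applied in Tris saline Tween buffer holding calcium plus EGTA and DTT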
[5] = target: Calmodulin-1 (Homo sapiens) (UniProt P0DP23); test: calcium-bound CALM1 binders on microarrays, profiling panel, artefact control for SMM control-protein annotation, biochemical, small-molecule microarray, Cy5-labelled CALM1, plus calcium (AID 1112); details: Cy5-CALM1 binding fluorescence, higher = more signal;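 further: score merges spot fluorescence with signal to noise from triplicate slides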
[6] = small-molecule microarray binders of probe aWnt5a, primary screen, biochemical, biotinylated probe, 635/667 nm fluorescence (AID 1113); details: higher = more signal;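 further: score merges 667 nm fluorescence intensity with signal-to-noise per printed feature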
[7] = small-molecule microarray binders of probe aShh, primary screen, biochemical, biotinylated probe, 635/667 nm fluorescence (AID 1114); details: higher = more signal;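 further: probe is biotin-labelled aShh protein from a stem cell growth factor screen; measures binding of labelled protein to compounds printed on the slide; score merges feature fluorescence at 667 nm with signal-to-noise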
[8] = small-molecule microarray binders of probe aNog, primary screen, biochemical, biotinylated probe, 635/667 nm fluorescence (AID 1115); details: higher = more signal;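 further: probe is biotinylated aNog protein used at 0.15 µg/mL for 1 h at 4 C; z-score combines 667 nm fluorescence of each spot with its signal to noise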
[9] = target: Torsin-1A-interacting protein 1 (Homo sapiens) (UniProt Q5JTV8); test: LAP1 binders from COS7 cell lysate, primary screen, small-molecule microarray, 635/667 nm fluorescence (AID 1116); details: COS7-hLAP1 lysate binding, 635 nm fluorescence, higher = more signal
Torsin-1A-interacting protein 1 (Homo sapiens), sequence (Q5JTV8 whole entry, looked up): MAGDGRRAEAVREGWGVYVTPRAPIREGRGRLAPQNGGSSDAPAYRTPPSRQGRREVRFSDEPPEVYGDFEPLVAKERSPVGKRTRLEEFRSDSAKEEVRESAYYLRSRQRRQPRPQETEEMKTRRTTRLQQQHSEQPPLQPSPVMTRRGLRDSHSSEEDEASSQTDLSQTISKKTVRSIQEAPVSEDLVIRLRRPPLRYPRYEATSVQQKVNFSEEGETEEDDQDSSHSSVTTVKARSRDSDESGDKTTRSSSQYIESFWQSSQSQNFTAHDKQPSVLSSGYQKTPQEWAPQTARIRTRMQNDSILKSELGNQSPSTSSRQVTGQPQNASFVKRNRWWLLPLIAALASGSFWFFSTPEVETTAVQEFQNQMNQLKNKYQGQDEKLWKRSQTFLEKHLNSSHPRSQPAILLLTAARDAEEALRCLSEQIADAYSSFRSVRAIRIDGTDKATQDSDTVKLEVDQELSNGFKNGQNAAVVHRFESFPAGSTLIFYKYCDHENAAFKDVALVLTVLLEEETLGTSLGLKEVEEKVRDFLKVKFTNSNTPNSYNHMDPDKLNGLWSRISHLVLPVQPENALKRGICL

[10] = target: Alpha-bungarotoxin (Bungarus multicinctus) (UniProt P60615); test: alpha-bungarotoxin binders on microarray, profiling panel, artefact control for SMM control protein annotation, biochemical, small-molecule microarray, Alexa647 label, 635/667 nm fluorescence (AID 1117); details: alpha-BTX-A647 binding fluorescence, higher = more signal
Alpha-bungarotoxin (Bungarus multicinctus), sequence (P60615 whole entry, looked up): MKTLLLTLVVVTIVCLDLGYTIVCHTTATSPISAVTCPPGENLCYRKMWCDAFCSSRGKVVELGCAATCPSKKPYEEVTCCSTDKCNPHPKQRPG

Albumin (Bos taurus) = Albumin (Bos taurus) (UniProt P02769); test: bovine serum albumin binders on microarray, profiling panel, artefact control for SMM control protein annotation, biochemical, small-molecule microarray, Alexa647 label, 635/667 nm fluorescence (AID 1118); details: BSA-A647 binding, fluorescence 635 nm, higher = more signal;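 further: score merges 667 nm emission intensity and signal-to-noise per printed compound spot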
Albumin (Bos taurus), sequence (P02769 whole entry, looked up): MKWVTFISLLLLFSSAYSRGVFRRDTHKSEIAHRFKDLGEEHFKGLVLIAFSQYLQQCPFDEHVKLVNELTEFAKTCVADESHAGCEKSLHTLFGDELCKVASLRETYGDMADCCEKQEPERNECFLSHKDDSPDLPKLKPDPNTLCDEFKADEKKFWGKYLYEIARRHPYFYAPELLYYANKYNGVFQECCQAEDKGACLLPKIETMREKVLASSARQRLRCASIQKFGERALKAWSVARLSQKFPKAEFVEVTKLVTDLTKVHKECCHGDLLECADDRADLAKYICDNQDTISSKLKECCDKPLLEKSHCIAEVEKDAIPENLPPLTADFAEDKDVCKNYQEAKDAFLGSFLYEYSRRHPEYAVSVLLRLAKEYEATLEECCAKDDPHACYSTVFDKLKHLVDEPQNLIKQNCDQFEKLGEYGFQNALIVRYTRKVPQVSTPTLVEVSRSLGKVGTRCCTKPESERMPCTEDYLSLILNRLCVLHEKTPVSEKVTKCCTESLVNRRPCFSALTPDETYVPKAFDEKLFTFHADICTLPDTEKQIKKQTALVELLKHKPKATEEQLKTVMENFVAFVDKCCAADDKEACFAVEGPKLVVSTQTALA

[11] = small-molecule microarray binders of probe aXIP, primary screen, biochemical, NeuroSMM set, 635/667 nm fluorescence (AID 1119); details: higher = more signal, called active from +8 up or from −8 down;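 further: probe is the protein aXip251-270 applied at 1 µg/mL to compound-printed slides; binding of probe to printed compounds measured as 667 nm fluorescence plus signal to noise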
[12] = small-molecule binders of probe aNOTCH3, primary screen, biochemical, small-molecule microarray, 635/667 nm fluorescence (AID 1120); details: higher = more signal;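 further: probe is a biotin-tagged antibody raised against NOTCH3 rather than NOTCH3 protein; score merges spot fluorescence near 667 nm with spot signal to noise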
[13] = small-molecule binders of probe aNOTCH2, primary screen, biochemical, small-molecule microarray, 635/667 nm fluorescence (AID 1121); details: higher = more signal;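 further: score merges feature fluorescence read at 667 nm with its signal to noise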
[14] = target: Carbonic anhydrase 2 (Homo sapiens) (UniProt P00918); test: CAII small-molecule binders, profiling panel, biochemical, small-molecule microarray, Alexa647-labelled CAII (AID 1122); details: CAII-A647 binding fluorescence, higher = more signal
[15] = COS7 lysate on small-molecule microarray, probe aHis, 635 nm (AID 1123); details: COS7 cell lysate, fluorescence, higher = more signal;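 further: z-score combines 667nm fluorescence intensity with signal-to-noise per printed compound spot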
[16] = compound binding in COS7 lysate, probe aLAP1, primary screen, cell lysate, small-molecule microarray (AID 1124); details: probe aLAP1, fluorescence, higher = more signal;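 further: lysate comes from COS7 cells expressing LAP1 and is applied at 0.3 µg/mL; score merges spot fluorescence near 667 nm with signal-to-noise over triplicate slides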
Sam68 (KHDRBS1) = test: Sam68 small-molecule binders, primary screen, biochemical, small-molecule microarray, 635 nm fluorescence (AID 1125); details: small-molecule microarray binding, higher = more signal;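 further: score merges 667 nm channel intensity with signal to noise over triplicate slides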
[17] = system: Chordin-like protein 2 (CHRDL2); test: CHRDL2 small-molecule binders, primary screen, biochemical, small-molecule microarray, 635 nm fluorescence (AID 1126); details: small-molecule microarray binding, fluorescence 635 nm; higher = more signal;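 further: printed compound slides probed with Chrdl2 protein at 4 µg/mL for 1 h at 4 C; score merges 667 nm emission intensity with signal to noise over three replicate slides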
[18] = target: Concanavalin-A (Canavalia ensiformis) (UniProt P02866); test: ConA small-molecule binders, primary screen, artefact control for SMM control protein annotation, biochemical, small-molecule microarray, Alexa647 label, 635 nm (AID 1127); details: ConA-A647 binding fluorescence, higher = more signal;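 further: z combines 667 nm emission intensity with signal-to-noise across three replicate slides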
Concanavalin-A (Canavalia ensiformis), sequence (P02866 whole entry, looked up): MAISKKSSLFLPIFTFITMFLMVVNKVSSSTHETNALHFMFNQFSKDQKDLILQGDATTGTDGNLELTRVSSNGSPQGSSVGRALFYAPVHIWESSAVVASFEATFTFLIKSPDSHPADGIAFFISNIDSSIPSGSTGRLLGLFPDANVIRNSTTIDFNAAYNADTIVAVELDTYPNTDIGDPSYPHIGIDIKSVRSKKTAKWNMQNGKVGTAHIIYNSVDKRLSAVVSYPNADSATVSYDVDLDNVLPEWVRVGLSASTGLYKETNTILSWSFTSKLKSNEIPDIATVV

Compound | composite z-score [1] | z-score [2] | composite z-score [3] | composite z-score [4] | composite z-score [5] | composite z-score [6] | composite z-score [7] | composite z-score [8] | composite z-score [9] | composite z-score [10] | composite z-score (Albumin (Bos taurus)) | composite Z-score [11] | composite z-score [12] | composite z-score [13] | composite z-score [14] | composite z-score [15] | composite z-score [16] | composite z-score (Sam68 (KHDRBS1)) | composite z-score [17] | composite z-score [18]
COCCCNC(=O)[C@]1(CCS(=O)(=O)c2ccccc2)N=C(c2ccc(OCCCO)cc2)O[C@@H]1c1ccccc1N=[N+]=[N-] | 1.23 | -0.562 | -0.0904 | 2.09 | 0.893 | 0.0988 | 0.203 | 0.698 | -0.342 | 2.68 | 1.02 | 0.778 (inactive) | 0.486 | -0.143 | 0.569 | 2.39 | 0.371 | 1.31 | -0.71 | 1.18
COCCOC(=O)N1C(=O)[C@@]2(c3cc(C#CC4=CCCCC4)ccc31)[C@H](C(N)=O)[C@H]1C(=O)O[C@H](c3ccccc3)[C@H](c3ccccc3)N1[C@@H]2c1ccccc1OCCO | 0.22 | -3.15 | 0.423 | 0.994 | -0.121 | 0.0839 | 0.173 | 0.0157 | 1.25 | 1.69 | -0.24 | -0.0254 (inactive) | -0.0057 | -0.114 | 0.652 | 1.59 | 0.806 | 1.31 | 0.588 | 1.11
CC[C@H]1C2=C3C(CC[C@H]4C(OCc5ccc(F)cc5C(F)(F)F)OC[C@](C)([C@@H]34)N(C(=O)OC(C)(C)C)C2)C(COC)C1COC (stereo not given in full) | 0.732 | -0.25 | -0.696 | 0.914 | 0.771 | 0.0768 | -0.214 | 1.33 | -0.0575 | 0.0915 | 0.515 | 0.0377 (inactive) | 0.0851 | -0.0372 | 0.687 | 1.1 | -0.115 | 0.0783 | -0.882 | 0.401
COc1ccc([Si](C)(C)[C@@H]2[C@@H](CC(=O)N(CCO)Cc3ccccc3)O[C@]3(C(=O)N(c4ccccc4)c4ccccc43)[C@H]2C)cc1 | 1.33 | -4.59 | 0.739 | 0.545 | 0.0061 | -0.0559 | -0.135 | -0.495 | 0.395 | 0.883 | 0.593 | 0.657 (inactive) | 0.105 | -0.162 | 0.357 | 1.07 | 0.0513 | 0.981 | 1.4 | 1.1
C=CCC(OC(C)=O)[C@@H]1[C@@H](N(Cc2cc3ccccc3o2)C(=O)c2ccc(-c3ccccc3)cc2)c2cc(OCCCO)ccc2N1C(=O)c1ccc2ccccc2c1 (stereo not given in full) | 0.143 | -1.48 | 0.0403 | 0.137 | 0.185 | -0.0398 | 0.0048 | -0.466 | 0.612 | 0.264 | 0.0005 | 0.142 (inactive) | -0.154 | -0.106 | -0.105 | 0.612 | 0.0944 | 0.095 | 0.0295 | -0.0066
CN1C(=O)C2C=CC(C(O)c3cccc(O)c3)N(Nc3ccccc3)C2C1=O (stereo not given) | -0.286 | 0.359 | 0.13 | -0.185 | -0.09 | 0.0597 | 1.72 | 0.582 | 0.203 | 0.041 | 0.976 | 0.501 (inactive) | 0.17 | -0.14 | 0.552 | 0.247 | -0.279 | -0.172 | -0.246 | 0.312
CC(C)(C)OC(=O)CC[C@]1(C(=O)NCC(O)CO)N=C(c2ccc(OCCCO)cc2)O[C@H]1c1ccccc1 (stereo not given in full) | 1.32 | -1.74 | -1.13 | 0.451 | 1.24 | -0.0403 | -0.0904 | 0.701 | 1.93 | -0.383 | 0.902 | 0.561 (inactive) | -0.0678 | -0.0843 | 0.873 | 3.11 | 0.0605 | 0.723 | -0.852 | -0.137
C=CC1c2cc(O)c(OC)cc2CCN1Cc1cc2c(cc1Br)OCO2 (stereo not given) | -0.483 | -2.93 | 0.15 | -0.941 | -1.24 | -0.1 | 0.199 | 0.2 | 1.69 | 0.271 | -0.956 | 0.577 (inactive) | -0.0152 | -0.0891 | 0.823 | 1.99 | 1.25 | 0.342 | 0.775 | 0.142
COC(=O)[C@@]1(Cc2ccc(OC)cc2)[C@H]2c3cc(C(=O)N4CCCC4)n(Cc4c(-c5ccccc5)noc4C)c3C[C@H]2CN1C(=O)c1ccccc1 | 1.41 | -2.21 | -0.181 | 1.5 | 0.716 | 0.42 | 0.268 | 1.85 | 0.764 | 0.818 | 0.634 | 0.216 (inactive) | 0.576 | 0.251 | 0.446 | 3.24 | 0.214 | 1.35 | -0.748 | 0.978
O=C(NCCCCCNC(=O)/C(Cc1ccccc1)=N/O)OCc1ccccc1 | -0.0938 | -1.24 | 0.629 | -0.503 | -0.592 | -0.0445 | -0.426 | -0.633 | 0.154 | 0.269 | -0.0396 | -0.136 (inactive) | -0.165 | -0.195 | -0.162 | -0.564 | 0.148 | -0.0603 | 0.366 | -0.485
COC(=O)C(CC#Cc1ccc2c(c1)[C@]1(C(=O)N2)[C@H](C(=O)N2CCN(c3ncccn3)CC2)[C@H]2C(=O)O[C@H](c3ccccc3)[C@H](c3ccccc3)N2[C@@H]1c1ccc(OCCO)cc1)C(=O)OC | 1.45 | -1.7 | 0.839 | 0.918 | 0.245 | -0.0792 | -0.144 | 0.0574 | 0.624 | 2.21 | 0.535 | -0.425 (inactive) | 0.207 | -0.0821 | 0.259 | 1.41 | -0.192 | 1.3 | 0.621 | 1.07
